Assay outcomes: PubChem BioAssay, several laboratories
PKA kinase inh: blocks human protein kinase A activity. P17612. PKA Kemptide phosphorylation, Kinase-Glo ATP luminescence. inhibition, % at 6 µM. actives 0.1% (n = 65,000);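 active = inhibition above the screen-wide mean inhibition plus 3 SD, cut at about 21% in these data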
ROCK2 blocker: blocks human Rho kinase 2 activity; O75116; AID 604; inhibition, % at 6 µM; actives 0.35% (n = 60,000); purified ROCK2, Kinase-Glo ATP depletion luminescence;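 active = inhibition above the screen-wide mean inhibition plus 3 SD, cut at about 18% in these data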;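 also: plate controls were DMSO wells for no effect and Y-27632 control wells after no-enzyme background subtraction for full effect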
mHtt clearance: compounds clearing mutant huntingtin protein | HeLa Exon1htt(103Q)mCFP, aggregate imaging; zero = plate's median compound well | inhibition, % at 1.5 µM | AID 853 | actives 0.42% (n = 47,000);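 active = inhibition of aggregate fluorescence above about 70%, also judged a hit by eye on the cell image, limit read from the data, passing the limit was not always enough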;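 also: cells exposed to compound for three days before fixation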
Hsp90 block: displaces geldanamycin probe from tumor Hsp90; NCI-N417 lysate Hsp90, Cy3B-geldanamycin FP displacement; actives 0.35% (n = 64,000); inhibition, % at 30 µM; P07900;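 active = inhibition above 50%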;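 also: 0% = tracer plus lysate wells and 100% = tracer alone without lysate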
MMP13 inh: blocks human MMP13 activity; MMP-13 fTHP FRET cleavage, Mca fluorescence; actives 0.07% (n = 65,000); inhibition, % at 4 µM; P45452; AID 570;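 active = inhibition above the mean of compound-free control plate wells plus 3 SD, cut at about 14% in these data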;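 also: 0% = DMSO wells and 100% = wells with reference MMP-13 inhibitor after basal subtraction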
SK-BR-3 tox 24h: SK-BR-3 proliferation inhibitors; AID 847; SK-BR-3 viability, CellTiter-Glo ATP luminescence, 24 h; hits give low values; actives 0.47% (n = 41,000); viability, % at 10 µM;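 active = viability at or below the median of all test compounds minus 3 SD, in both replicates if run twice, cut at about 45% in these data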;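 also: 100% = median untreated cell wells and 0% = median positive control drug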
An asterisk follows results filed as active; i = inactive; nt = not tested or not shown. Shown are actives, neighbours in structure and some others; about 0.97% of the full set was active somewhere.

SMILES | PKA kinase inh | ROCK2 blocker | mHtt clearance | Hsp90 block | MMP13 inh | SK-BR-3 tox 24h
O=C(Cn1nnc(-c2ccncc2)n1)Nc1ccc2c(c1)CCC2 | 0.7 | 2.0 | 16.0 | -6.0 | 14.8* | 89.5
COc1ccccc1CN(Cc1cc2cc(C)ccc2[nH]c1=O)Cc1nnnn1CC1CCCO1 (stereo unspecified) | 7.8 | 3.0 | -30.1 | -2.9 | -4.5 | 37.1*
CCCCCc1c(C)nc(NCc2ccccc2)[nH]c1=O | 10.5 | 3.6 | nt | -1.2 | 5.2 | 87.0
COCCSc1ccccc1C(=O)Nc1cc(C)on1 | 3.1 | -5.5 | 74.8* | -1.6 | 0.5 | nt
CC(C)Oc1ccc(CNC(=O)Cn2c(=O)oc3ccccc32)cc1 | nt | nt | -111.8 | nt | nt | nt
O=C(N/N=C/c1ccccn1)c1ccco1 | nt | nt | -11.5 | nt | nt | nt
COc1ccc(C(=O)COC(=O)CSCc2c(C)noc2C)cc1OC | 3.3 | 2.7 | 17.1 | -1.0 | 1.0 | nt
CN(C)C=Nc1nonc1-c1ncn[nH]1 | 3.8 | 5.3 | 27.9 | -1.4 | 3.3 | 114.3
O=C(NCc1ccc2c(c1)OCO2)c1ccc2snnc2c1 | 6.3 | 38.2* | nt | 0.7 | 1.2 | 105.0
O=C(CCC(=O)N1CCCC1)Nc1nnc(C(F)(F)F)s1 | 3.7 | -5.9 | nt | -1.3 | -1.7 | 87.7
CN(C)CCNC(=O)c1cc2ccccc2oc1=O | 6.9 | 6.5 | 73.6* | -5.9 | -16.6 | 86.7
O=C(CCSc1nc(-c2ccco2)cc(C(F)(F)F)n1)N1CCCc2ccccc21 | -0.9 | -1.7 | 2.7 | -2.8 | 0.7 | 94.5
Cc1cc(-n2[nH]c(C)c(C)c2=O)nc(-c2ccccc2O)n1 | 5.0 | 5.4 | nt | 4.8 | 8.2 | 39.5*
Cc1cccc2c(Cl)cc(=O)[nH]c12 | nt | nt | -33.0 | nt | nt | nt
CNC(=O)[C@H]1O[C@@H](n2cnc3c(NCc4ccc(N)cc4)ncnc32)C(O)[C@H]1O (stereo partly specified) | nt | nt | nt | -0.2 | nt | nt
O=C(COc1ccc(Cl)cc1Cl)NC(=O)N1CCCCC1 | -4.8 | -3.7 | nt | -1.0 | 14.3* | nt
COc1ccc2c(=O)c3c(=O)n(Cc4ccco4)c(-c4cc(OC)c(OC)c(OC)c4)nc3oc2c1 | -1.1 | 8.7 | 27.3 | -1.3 | 0.3 | 26.7*
O=C(NCc1cccs1)c1nc2c(nnn2Cc2ccccc2Cl)c(=O)[nH]1 | 3.2 | 1.6 | nt | -1.5 | -4.2 | 22.4*
CCC1CCCCN1c1nc(-c2ccncc2)nc2ccccc12 (stereo unspecified) | 61.5* | 15.3 | nt | 2.1 | -1.4 | 104.6
Cc1ccc(NC2=NCC(=O)N2Cc2ccc3c(c2)OCO3)cc1 | 9.8 | 6.3 | nt | 2.2 | 0.8 | 89.0
Cc1cccc2cc(C#N)c(NCCNS(=O)(=O)c3ccc4c(c3)OCCO4)nc12 | -0.8 | -0.9 | i | 0.7 | -80.3 | 29.6*
Cc1cc(C)c2cc(CN(Cc3ccco3)C(=O)NCc3ccccc3)c(=O)[nH]c2c1 | -4.4 | -1.2 | nt | -4.0 | -3.6 | 37.1*
O=C(CSC1=NCCN1)C1COc2ccccc2O1 (stereo unspecified) | 8.6 | 5.6 | nt | -2.5 | 9.8 | nt
CCOc1cc(-c2noc(-c3ccncc3)n2)cc(Br)c1OC | 10.3 | 9.0 | nt | 1.9 | 0.0 | 29.4*
Cn1c(=O)[nH]c(=O)c2[nH]c(N(Cc3ccccc3)Cc3ccccc3)nc21 | 2.0 | 5.3 | 18.5 | 0.7 | -0.8 | 97.1
SMILES | PKA kinase inh | ROCK2 blocker | mHtt clearance | Hsp90 block | MMP13 inh | SK-BR-3 tox 24h
O=c1c(-c2ccc3c(c2)OCCO3)coc2c(CN3CCOCC3)c(O)ccc12 | 4.6 | 4.2 | 14.3 | 72.2* | -25.0 | 92.9
CCOC(=O)N1CCN(S(=O)(=O)c2ccc3c(c2)OCC(=O)N3)CC1 | 0.6 | 0.8 | 70.7* | -3.1 | -5.5 | nt
C=CCNC(=O)CN(c1cccc(Br)c1)S(C)(=O)=O | 2.3 | 1.4 | nt | 87.6* | 2.3 | nt
CCCc1nc(SCC(=O)NCc2ccc3c(c2)OCO3)c2c(=O)n(C)c(=O)n(C)c2n1 | 2.1 | 8.0 | nt | -0.2 | -17.9 | nt
CCOC(=O)C1=C(C(C)=O)C(c2cccnc2)C(C#N)=C(N)O1 (stereo unspecified) | 3.7 | 2.8 | 31.5 | -3.7 | -20.0 | 72.2
CC(=O)c1cccc(NC(=O)NCc2cccs2)c1 | 8.1 | 19.6* | nt | -0.7 | 3.1 | 93.7
CC1(c2ccccc2)NC(=O)N(CC(=O)Nc2cccc(C#N)c2)C1=O (stereo unspecified) | 16.6 | 7.3 | nt | -0.5 | 1.2 | nt
COc1ccc(-c2nc(N)ncc2-c2csc(C)n2)c(O)c1 | 9.5 | 2.6 | -5.7 | 9.7 | 2.8 | nt
CCN(CC)CCCNc1cc(OC)c(Nc2ccccc2)c2cccnc12 | nt | nt | nt | 129.5* | nt | nt
Cc1ccc(S(=O)(=O)NCCSc2nnnn2-c2ccc(C(N)=O)cc2)cc1 | 54.3* | 13.2 | nt | 0.2 | 3.3 | nt
